# Test results from PubChem BioAssay (NCATS).
# Records with an inconclusive call do not appear. More than one record can exist for a structure, and the calls need not agree. Active and inactive are the calls of the source. Calls follow the shape of the dose curve; as a rule, active = well fitted inhibition curve with a large enough effect in the repeat runs; inconclusive = weak or mixed curves; inactive = no such curve, though single readings can be large or run the other way.
# Target: Cytochrome P450 2C9 (Homo sapiens) (UniProt P11712)
# Sequence (P11712 whole entry, looked up): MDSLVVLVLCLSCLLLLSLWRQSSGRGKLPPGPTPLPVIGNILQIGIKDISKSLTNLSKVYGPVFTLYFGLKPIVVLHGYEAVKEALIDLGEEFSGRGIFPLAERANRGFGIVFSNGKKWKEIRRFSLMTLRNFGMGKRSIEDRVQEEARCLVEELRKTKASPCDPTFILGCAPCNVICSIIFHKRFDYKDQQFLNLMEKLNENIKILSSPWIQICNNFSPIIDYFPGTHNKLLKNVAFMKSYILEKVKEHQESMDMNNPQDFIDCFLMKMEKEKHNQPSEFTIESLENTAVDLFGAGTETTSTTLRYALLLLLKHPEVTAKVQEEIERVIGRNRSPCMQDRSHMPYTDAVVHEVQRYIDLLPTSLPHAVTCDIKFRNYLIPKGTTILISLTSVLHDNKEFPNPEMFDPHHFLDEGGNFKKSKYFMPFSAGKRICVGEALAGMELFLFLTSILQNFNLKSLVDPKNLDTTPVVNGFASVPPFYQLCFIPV
# Experiment: Cytochrome P450 family 2 subfamily C member 9 (CYP2C9) small molecule antagonists: luciferase biochemical (cell-free) qHTS assay (AID 1645842); also: nearly all actives have a fitted effect of over 55% in size
# Settings: P450-Glo CYP2C9 enzyme assay, luciferin luminescence; series mostly up to 57.4 µM; activity change, negative = inhibition: at the top concentration
# Method: National Center for Advancing Translational Sciences [NCATS] Assay Overview: Cytochrome P450 (CYP) enzymes are membrane-bound hemeproteins that play a key role in metabolism of drugs and xenobiotics. Assaying the effect of chemicals on CYP isozymes is useful to minimize the adverse drug reactions and toxicities in drug development process. Chemical compounds were tested for their effect on CYP enzyme activities by using P450-Glo (TM) screening systems (Promega Corporation, Madison, WI). These systems provide a luminescent method containing proluciferin substrates and are converted to luciferin products by CYP isozymes. The luciferin products formed are detected with a luciferin detection reagent, and the amount of light produced is proportional to CYP activity. P450-Glo (TM) CYP2C9 screening system (Catalog. No. V9790) was used to detect the compounds that interfere in CYP2C9 activity.
# Assay Protocol Summary: Two ul of enzyme-substrate mix supplemented with 0.4% Bovine Serum Albumin was dispensed into medium binding white/solid 1536-well plates (Greiner Bio-One North America Inc., Monroe, NC) using a Flying Reagent Dispenser (FRD, Aurora Discovery, San Diego, CA). […] The assay plates were incubated at room temperature for 10 min. Then 2 ul of NADPH regeneration solution was added to each well of the assay plates using an FRD and incubated at 37C for 1 h. The reaction was stopped by adding 4 ul of detection reagent using an FRD and after 20 min incubation at room temperature, the luminescence signal was measured using a ViewLux plate reader (Perkin Elmer, Shelton, CT). Data were expressed as relative luminescence units.
# % is scaled to controls: 0 for no effect and ±100 for the full control effect; potency is read from the fitted curve at half-maximal effect.
SMILES,"activity change, negative = inhibition",Potency
COC[C@@H](c1ccc(C(F)(F)F)cc1)N1CCN(C2(C)CCN(C(=O)c3c(C)ncnc3C)CC2)C[C@H]1C,4.35% (inactive),
COc1cc(NC(=O)c2ccc(-c3ccc(Cl)cc3)o2)cc(OC)c1,,8.49 µM (active)
CCS(=O)(=O)N1CC(CC#N)(n2cc(-c3ncnc4[nH]ccc34)cn2)C1,-14.3% (inactive),
CC1CCC(C(=O)N(c2cc(C#CC(C)(C)C)sc2C(=O)O)C2CCC(O)CC2)CC1 (stereo not given),-26.7% (inactive),
CC[C@]1(O)C[C@@H]2CN(CCc3c([nH]c4ccccc34)[C@@](C(=O)OC)(c3cc4c(cc3OC)N(C)[C@H]3[C@@](O)(C(=O)OC)[C@H](OC(C)=O)[C@]5(CC)C=CCN6CC[C@]43[C@@H]65)C2)C1,,inactive
Cc1cccc(Nc2nc(-c3ccncc3)cs2)c1,,0.268 µM (active)
O=c1[nH]cnc2c1ncn2[C@H]1CC[C@@H](CO)O1,2.14% (inactive),
CN(C)CCC(c1ccccc1)c1ccccn1 (stereo not given),3.45% (inactive),
CC(=O)CCCCn1c(=O)c2c(ncn2C)n(C)c1=O,8.52% (inactive),
Clc1ccc(Cn2c(CN3CCCC3)nc3ccccc32)cc1,,12.3 µM (active)
CC(C)(C)c1cc(C(=O)O)c(NC(=O)Nc2ccc3[nH]ncc3c2)s1,,0.477 µM (active)
COc1ccc2c(Oc3ccc(NC(=O)c4c(C)n(CC(C)(C)O)n(-c5ccccc5)c4=O)cc3F)ccnc2c1,,23.9 µM (active)
COc1cccc2c1CCCC2CCCN1CCN(C2CCCCC2)CC1 (stereo not given),-6.09% (inactive),
CCN1CCC[C@H]1CNC(=O)c1cc(S(N)(=O)=O)ccc1OC,0.951% (inactive),
O=c1c(-c2ccc(O)cc2)coc2cc(OC3O[C@H](CO)[C@H](O)[C@H](O)[C@H]3O)cc(O)c12 (stereo not given in full),2% (inactive),
COc1ccc2cc(-c3nc(-c4ccc(S(C)=O)cc4)[nH]c3-c3ccncc3)ccc2c1 (stereo not given),,3.38 µM (active)
CON=C(C(=O)N[C@@H]1C(=O)N2C(C(=O)OCOC(=O)C(C)(C)C)=C(C=Cc3scnc3C)CS[C@H]12)c1csc(N)n1,,12 µM (active)
CC1(C)Cc2c(sc(NC(=S)NC(=O)c3ccccc3)c2C(=O)O)CO1,,19 µM (active)
C[C@@H](O)[C@H]1C(=O)N2C(C(=O)O)=C(S[C@@H]3CN[C@H](C(=O)N(C)C)C3)[C@H](C)[C@H]12,,inactive
CS(=O)c1ccc(-c2nc(-c3ccc(F)cc3)c(-c3ccncc3)[nH]2)cc1 (stereo not given),,0.952 µM (active)

SMILES,"activity change, negative = inhibition",Potency
Cc1ccc(C(C)(O)c2nc3ccccc3s2)c(C)c1 (stereo not given),,3.01 µM (active)
COc1cc(N2CCC(N3CCN(C)CC3)CC2)ccc1Nc1ncnc(Nc2ccccc2S(=O)(=O)C(C)C)n1,11.8% (inactive),
CN[C@@H](C)C(=O)N[C@H]1CN(C(=O)CC(C)C)CC[C@H]2CC[C@@H](C(=O)NC(c3ccccc3)c3ccccc3)N2C1=O,-0.95% (inactive),
Cc1nc(N)sc1-c1ccnc(Nc2ccc(N3CCOCC3)cc2)n1,,6.01 µM (active)
CC(C)C(=O)Nc1ncc(-c2cc(C(F)F)nn2-c2c(Cl)cccc2Cl)s1,,5.35 µM (active)
CCn1c(C(=O)N(C2CC2)C2CC2)cc2c3c(ncn3C)c(Nc3cc(C)n(C)n3)nc21,,7.56 µM (active)
CC(C)OC(=O)C(C)(C)Oc1ccc(C(=O)c2ccc(Cl)cc2)cc1,,2.45 µM (active)
Clc1ccc(-c2nc3sccn3c2C=NOCc2ccc(Cl)c(Cl)c2)cc1,,3.79 µM (active)
CCCCC1C(=O)N(c2ccccc2)N(c2ccccc2)C1=O,,8.71 µM (active)
O=C(Nc1ccccc1Br)N[C@@H]1CCN(c2ccc(C(F)(F)F)cn2)C1,,23.9 µM (active)
O=C(O)c1cc(-c2ccccc2)nc2ccccc12,,27 µM (active) and inactive
CC(C)(Cc1ccc2ccccc2c1)NC[C@@H](O)COc1cccc(Cl)c1C#N,,2.68 µM (active)
CCCCCNC(=O)N1CCC(CN(Cc2ccc(Cl)cc2)Cc2ccc([N+](=O)[O-])s2)C1 (stereo not given),,2.68 µM (active)
C[N+](C)(C)CCCCCC[N+](C)(C)C,5.87% (inactive),
NC(=O)c1cccc(-c2cc(Nc3ccc(OC(F)(F)F)cc3)ncn2)c1,,15.1 µM (active)
O=C(CCCCCCC(=O)Nc1ccccc1)NO,-3.05% (inactive),
O=C(Nc1cccc(Br)c1)c1cccc(S(=O)(=O)N2CCCCCC2)c1,,6.01 µM (active)
COc1ccc2c(Oc3ccc(NC(=O)c4c(C)n(CC(C)(C)O)n(-c5ccccc5)c4=O)nc3)ccnc2c1,,19 µM (active)
CN(C)c1cc(NC(=O)CNC(C)(C)C)c(O)c2c1C[C@@H]1C[C@H]3[C@H](N(C)C)C(=O)C(C(N)=O)=C(O)[C@@]3(O)C(=O)C1=C2O,-13.2% (inactive),
COCCOC(=O)C1=C(C)NC2=C(C(=O)CC(c3ccccc3OC)C2)C1c1cccc(O)c1 (stereo not given),,1.69 µM (active)
